# Measured values: PubChem BioAssay (EPA / NIEHS)
# Active and inactive are the calls of the source. Rule for the calls: active = hit-call score of the fitted dose curve at least 0.9, where 1 is the maximum; inactive = score below 0.9.
# Experiments:
# [1] = ATG_GLI_CIS: Attagene CIS-FACTORIAL HepG2 Assay for human Zinc Finger Protein GLI1 (AID 2282945); settings: HepG2, Attagene cis-factorial reporter mRNA, GLI element; actives raise or lower the signal
# Method in brief: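 Transiently transfected HepG2 cells report endogenous transcription factor activity via cis-element-driven reporter units. After 24 h compound exposure, reporter mRNA was measured by RT-PCR with capillary electrophoresis; bidirectional fitting against DMSO baseline.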
# [2] = ATG_ISRE_CIS: Attagene CIS-FACTORIAL HepG2 Assay for human Interferon Regulatory Factor 1 (IRF1) binding to an Interferon-Stimulated Response Element (ISRE) (AID 2282948); settings: HepG2 ISRE cis-reporter (Attagene), mRNA transcription readout; actives raise or lower the signal
# Method in brief: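 Uses HepG2 liver cells transfected with cis-regulated reporters and measures mRNA 24 h post-dosing through RT-PCR, primer-extension labelling and capillary electrophoresis, with DMSO as negative control.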
# [3] = ATG_M_32_CIS: Attagene CIS-FACTORIAL HepG2 Assay for M32 Transcription Factor (Internal Marker) (AID 2282949); settings: HepG2 Attagene cis-factorial M32 reporter, mRNA; actives raise or lower the signal;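 note: background control marker of the multiplexed CIS panel rather than a real target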
# Method in brief: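 HepG2 human liver cells transiently transfected with cis-promoter-driven multiple reporter transcription units, dosed 24 h. Reporter mRNA quantified by RT-PCR, FAM-labelled primer extension, HpaI digest and capillary electrophoresis; bidirectional fit versus DMSO baseline.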
# [4] = ATG_M_06_CIS: Attagene CIS-FACTORIAL HepG2 Assay for M06 Transcription Factor (Internal Marker) (AID 2282950); settings: HepG2 Attagene CIS-FACTORIAL M06 internal marker reporter; actives raise or lower the signal
# Method in brief: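 Internal background marker within multiplexed cis-reporter HepG2 system. Cells transiently transfected, dosed 24 h; reporter mRNA measured by RT-PCR, HpaI digestion and capillary electrophoresis. Bidirectional fit relative to DMSO.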
# [5] = target: Hypoxia-inducible factor 1-alpha (Homo sapiens) (UniProt Q16665); assay: ATG_HIF1a_CIS: Attagene CIS-FACTORIAL HepG2 Assay for human Hypoxia Inducible Factor 1 (HIF1A) (AID 2282951); settings: HepG2 Attagene cis-factorial HIF1a reporter transcription; actives raise or lower the signal
# Hypoxia-inducible factor 1-alpha (Homo sapiens), sequence (Q16665 whole entry, looked up, the tested form may be a part): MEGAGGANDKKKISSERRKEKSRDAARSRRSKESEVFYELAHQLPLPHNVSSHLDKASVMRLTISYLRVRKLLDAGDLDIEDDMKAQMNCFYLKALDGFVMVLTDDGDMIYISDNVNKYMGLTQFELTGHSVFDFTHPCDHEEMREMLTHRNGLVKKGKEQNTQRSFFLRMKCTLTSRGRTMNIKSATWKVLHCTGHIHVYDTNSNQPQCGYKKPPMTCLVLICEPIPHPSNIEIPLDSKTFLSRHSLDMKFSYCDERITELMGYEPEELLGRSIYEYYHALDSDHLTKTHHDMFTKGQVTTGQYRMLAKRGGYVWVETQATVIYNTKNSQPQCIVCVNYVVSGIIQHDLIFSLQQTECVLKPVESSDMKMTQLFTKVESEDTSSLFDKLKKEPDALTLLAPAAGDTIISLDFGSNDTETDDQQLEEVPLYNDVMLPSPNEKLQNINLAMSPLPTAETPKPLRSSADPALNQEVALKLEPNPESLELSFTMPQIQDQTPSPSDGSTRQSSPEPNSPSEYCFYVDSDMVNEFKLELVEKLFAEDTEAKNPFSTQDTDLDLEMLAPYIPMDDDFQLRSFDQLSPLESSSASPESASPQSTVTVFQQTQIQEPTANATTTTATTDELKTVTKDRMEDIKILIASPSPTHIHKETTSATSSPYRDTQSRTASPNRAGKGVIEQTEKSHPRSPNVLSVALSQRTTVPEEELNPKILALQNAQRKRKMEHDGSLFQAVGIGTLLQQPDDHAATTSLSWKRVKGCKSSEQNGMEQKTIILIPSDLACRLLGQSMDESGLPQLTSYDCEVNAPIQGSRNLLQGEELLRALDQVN
# Method in brief: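 Transient MRTU transfection of human HepG2 liver cells, 24 h compound treatment, then total RNA isolation, oligo(dT) reverse transcription, PCR amplification, fluorescent labelling and capillary electrophoresis of reporter fragments. Gain or loss relative to DMSO.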
# [6] = target: Hepatocyte nuclear factor 6 (Homo sapiens) (UniProt Q9UBC0); assay: ATG_HNF6_CIS: Attagene CIS-FACTORIAL HepG2 Assay for human Hepatocyte Nuclear Factor 6 (HNF6) (AID 2282952); settings: HepG2 Attagene cis-factorial HNF6 reporter transcription; actives raise or lower the signal
# Hepatocyte nuclear factor 6 (Homo sapiens), sequence (Q9UBC0 whole entry, looked up, the tested form may be a part): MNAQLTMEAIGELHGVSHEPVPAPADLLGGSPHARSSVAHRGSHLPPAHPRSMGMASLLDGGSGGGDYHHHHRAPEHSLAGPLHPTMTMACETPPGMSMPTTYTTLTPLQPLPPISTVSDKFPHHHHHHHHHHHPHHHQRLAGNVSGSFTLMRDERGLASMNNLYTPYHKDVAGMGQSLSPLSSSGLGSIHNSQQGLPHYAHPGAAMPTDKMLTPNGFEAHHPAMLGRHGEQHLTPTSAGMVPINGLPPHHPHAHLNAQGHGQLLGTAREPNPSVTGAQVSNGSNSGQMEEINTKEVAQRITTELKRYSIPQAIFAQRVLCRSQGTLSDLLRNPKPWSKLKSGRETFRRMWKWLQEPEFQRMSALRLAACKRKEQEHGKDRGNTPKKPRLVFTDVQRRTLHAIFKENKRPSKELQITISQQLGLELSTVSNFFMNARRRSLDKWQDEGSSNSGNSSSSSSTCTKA
# Method in brief: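 Using cis-element reporters in HepG2 liver cells, the assay tracks endogenous factor-driven transcription 24 h post-dosing. Signal comes from 6-FAM-labelled, HpaI-digested RT-PCR fragments, with gain or loss scored against DMSO.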
# [7] = target: Heat shock factor protein 1 (Homo sapiens) (UniProt Q00613); assay: ATG_HSE_CIS: Attagene CIS-FACTORIAL HepG2 Assay for human Heat Shock Transcription Factor 1 (HSE) (AID 2282953); settings: HepG2 HSE cis-reporter, Attagene RNA transcription; actives raise or lower the signal
# Heat shock factor protein 1 (Homo sapiens), sequence (Q00613 whole entry, looked up): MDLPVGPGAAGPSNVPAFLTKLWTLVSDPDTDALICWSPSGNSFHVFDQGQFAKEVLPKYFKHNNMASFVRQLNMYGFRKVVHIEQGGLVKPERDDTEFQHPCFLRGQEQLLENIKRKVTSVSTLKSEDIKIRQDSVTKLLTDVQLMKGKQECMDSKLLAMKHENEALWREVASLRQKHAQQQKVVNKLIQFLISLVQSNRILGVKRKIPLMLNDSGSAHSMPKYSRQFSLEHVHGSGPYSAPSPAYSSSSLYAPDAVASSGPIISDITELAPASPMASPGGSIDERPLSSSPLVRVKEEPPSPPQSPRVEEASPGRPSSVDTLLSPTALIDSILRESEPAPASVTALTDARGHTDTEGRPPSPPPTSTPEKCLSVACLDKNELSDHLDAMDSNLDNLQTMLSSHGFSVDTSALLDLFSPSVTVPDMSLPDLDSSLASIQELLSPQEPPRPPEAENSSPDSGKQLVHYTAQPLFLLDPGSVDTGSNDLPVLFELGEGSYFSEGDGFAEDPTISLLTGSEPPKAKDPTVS
# Method in brief: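 HepG2 cells transfected with cis-promoter reporter units sensing endogenous transcription factor activity; reporter mRNA quantified 24 h post-dose by RT-PCR and capillary electrophoresis of 6-FAM-labelled products. Bidirectional fitting against DMSO.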
# [8] = ATG_MRE_CIS: Attagene CIS-FACTORIAL HepG2 Assay for human Metal Responsive Element (MRE) (AID 2282954); settings: HepG2 MRE cis-reporter transcription, Attagene multiplex; actives raise or lower the signal
# Method in brief: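 Measured here is mRNA induction from an MRE cis-element reporter in HepG2 after 24 h, quantified by fluorescence of labelled RT-PCR products on capillary electrophoresis; gain- and loss-of-signal fits use DMSO as baseline.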
# [9] = ATG_PBREM_CIS: Attagene CIS-FACTORIAL HepG2 Assay for human Phenobarbital-responsive Enhancer Module (PBREM) (AID 2282955); settings: HepG2 PBREM cis-reporter, Attagene multiplexed transcription; actives raise or lower the signal
# Method in brief: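 Endogenous transcription factors in human liver HepG2 cells drive a PBREM cis-element reporter, whose transcript level after 24 h treatment is quantified by RT-PCR with capillary electrophoresis; activity fitted in both directions against DMSO.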
# [10] = target: Paired box protein Pax-6 (Homo sapiens) (UniProt P26367); assay: ATG_Pax6_CIS: Attagene CIS-FACTORIAL HepG2 Assay for human Paired Box 6 (PAX6) (AID 2282956); settings: HepG2 CIS-FACTORIAL PAX6 reporter transcription, RNA readout; actives raise or lower the signal
# Paired box protein Pax-6 (Homo sapiens), sequence (P26367 whole entry, looked up): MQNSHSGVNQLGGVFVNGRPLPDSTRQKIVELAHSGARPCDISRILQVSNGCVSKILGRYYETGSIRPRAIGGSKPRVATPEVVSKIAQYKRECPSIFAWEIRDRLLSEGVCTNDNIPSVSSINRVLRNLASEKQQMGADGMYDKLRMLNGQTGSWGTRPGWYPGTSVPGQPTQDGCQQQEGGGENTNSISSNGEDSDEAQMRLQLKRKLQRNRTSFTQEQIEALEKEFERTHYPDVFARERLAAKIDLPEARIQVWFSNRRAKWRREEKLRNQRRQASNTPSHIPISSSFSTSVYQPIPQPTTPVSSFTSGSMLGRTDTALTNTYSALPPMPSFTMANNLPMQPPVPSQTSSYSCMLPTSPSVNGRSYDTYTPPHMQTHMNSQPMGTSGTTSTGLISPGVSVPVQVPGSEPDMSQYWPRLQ
# Method in brief: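 DMSO-referenced bidirectional fits of reporter mRNA fluorescence; HepG2 with transient cis-promoter MRTUs, 24 h post-dose, RT-PCR plus capillary electrophoresis detection.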
# [11] = ATG_PXRE_CIS: Attagene CIS-FACTORIAL HepG2 Assay for human Pregnane X Receptor Element (PXRE) (AID 2282957); settings: HepG2 Attagene CIS-FACTORIAL PXRE reporter, mRNA; actives raise or lower the signal
# Method in brief: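 Using HepG2 transfected with multiple reporter transcription units, endogenous factor-driven transcription was scored as reporter mRNA after 24 h exposure.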
# [12] = ATG_PPRE_CIS: Attagene CIS-FACTORIAL HepG2 Assay for human Peroxisome Proliferator-activated Response Element (PPRE) (AID 2282958); settings: HepG2 PPRE cis-element reporter, Attagene transcription factor profiling; actives raise or lower the signal
# Method in brief: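 HepG2, transient MRTU transfection (cis promoter elements, endogenous TFs). 24 h dosing. RNA → oligo(dT) RT → PCR → 6-FAM primer extension → HpaI digest → CE. Bidirectional fit vs DMSO.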
# [13] = ATG_RORE_CIS: Attagene CIS-FACTORIAL HepG2 Assay for human RAR-related Orphan Receptor Element (RORE) (AID 2282959); settings: HepG2 Attagene cis-factorial RORE reporter, mRNA; actives raise or lower the signal
# Method in brief: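 Transient MRTU transfection of human HepG2 liver cells (FuGene 6); 24 h compound exposure; TriZol RNA, oligo(dT) RT, PCR, FAM labeling, HpaI cut, CE fragment analysis. DMSO = negative control/baseline.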
# [14] = ATG_Sox_CIS: Attagene CIS-FACTORIAL HepG2 Assay for human SRY-box transcription factor (SOX) (AID 2282960); settings: HepG2 Attagene cis-factorial SOX reporter, mRNA; actives raise or lower the signal
# Method in brief: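 Endogenous factor activity in human liver HepG2 cells carrying transfected cis-regulated reporter units. RNA taken 24 h post-dose, reverse-transcribed, PCR-amplified and sized by capillary electrophoresis. Gain or loss of signal fitted relative to DMSO.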
# [15] = target: Transcription factor Sp1 (Homo sapiens) (UniProt P08047); assay: ATG_Sp1_CIS: Attagene CIS-FACTORIAL HepG2 Assay for human Specificity Protein 1 (Sp1) (AID 2282961); settings: HepG2 Sp1 cis-reporter transcription, actives raise or lower the signal
# Transcription factor Sp1 (Homo sapiens), sequence (P08047 whole entry, looked up): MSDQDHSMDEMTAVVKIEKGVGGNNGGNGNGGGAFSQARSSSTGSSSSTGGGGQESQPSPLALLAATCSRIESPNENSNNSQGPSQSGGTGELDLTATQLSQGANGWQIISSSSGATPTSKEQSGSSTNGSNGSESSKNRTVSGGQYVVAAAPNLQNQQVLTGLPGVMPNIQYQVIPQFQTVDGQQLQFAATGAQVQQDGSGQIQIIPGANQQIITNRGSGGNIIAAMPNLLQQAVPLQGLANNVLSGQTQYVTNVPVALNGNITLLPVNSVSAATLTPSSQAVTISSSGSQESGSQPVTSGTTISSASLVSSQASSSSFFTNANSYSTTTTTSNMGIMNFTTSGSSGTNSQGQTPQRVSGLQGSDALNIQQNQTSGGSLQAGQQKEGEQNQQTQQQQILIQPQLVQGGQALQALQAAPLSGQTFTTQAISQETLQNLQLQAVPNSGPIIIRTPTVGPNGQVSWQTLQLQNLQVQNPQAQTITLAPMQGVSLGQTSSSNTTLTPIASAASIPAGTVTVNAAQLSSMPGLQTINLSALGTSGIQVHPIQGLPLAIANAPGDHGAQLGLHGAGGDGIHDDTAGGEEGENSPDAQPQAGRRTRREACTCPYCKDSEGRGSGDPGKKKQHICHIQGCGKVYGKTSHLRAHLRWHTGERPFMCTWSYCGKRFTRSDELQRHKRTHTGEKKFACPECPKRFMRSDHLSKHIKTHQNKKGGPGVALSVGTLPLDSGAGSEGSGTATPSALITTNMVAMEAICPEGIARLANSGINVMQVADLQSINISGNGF
# Method in brief: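 Transient MRTU-transfected HepG2, 24 h compound exposure. Total RNA → oligo(dT) RT → PCR of reporter → 6-FAM primer extension → HpaI digest → CE. Endpoint fitted both directions vs DMSO.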
# [16] = target: Signal transducer and activator of transcription 3 (Homo sapiens) (UniProt P40763); assay: ATG_STAT3_CIS: Attagene CIS-FACTORIAL HepG2 Assay for human Signal Transducer and Activator of Transcription 3 (STAT3) (AID 2282963); settings: HepG2, Attagene cis-factorial STAT3 reporter transcription; actives raise or lower the signal
# Signal transducer and activator of transcription 3 (Homo sapiens), sequence (P40763 whole entry, looked up, the tested form may be a part): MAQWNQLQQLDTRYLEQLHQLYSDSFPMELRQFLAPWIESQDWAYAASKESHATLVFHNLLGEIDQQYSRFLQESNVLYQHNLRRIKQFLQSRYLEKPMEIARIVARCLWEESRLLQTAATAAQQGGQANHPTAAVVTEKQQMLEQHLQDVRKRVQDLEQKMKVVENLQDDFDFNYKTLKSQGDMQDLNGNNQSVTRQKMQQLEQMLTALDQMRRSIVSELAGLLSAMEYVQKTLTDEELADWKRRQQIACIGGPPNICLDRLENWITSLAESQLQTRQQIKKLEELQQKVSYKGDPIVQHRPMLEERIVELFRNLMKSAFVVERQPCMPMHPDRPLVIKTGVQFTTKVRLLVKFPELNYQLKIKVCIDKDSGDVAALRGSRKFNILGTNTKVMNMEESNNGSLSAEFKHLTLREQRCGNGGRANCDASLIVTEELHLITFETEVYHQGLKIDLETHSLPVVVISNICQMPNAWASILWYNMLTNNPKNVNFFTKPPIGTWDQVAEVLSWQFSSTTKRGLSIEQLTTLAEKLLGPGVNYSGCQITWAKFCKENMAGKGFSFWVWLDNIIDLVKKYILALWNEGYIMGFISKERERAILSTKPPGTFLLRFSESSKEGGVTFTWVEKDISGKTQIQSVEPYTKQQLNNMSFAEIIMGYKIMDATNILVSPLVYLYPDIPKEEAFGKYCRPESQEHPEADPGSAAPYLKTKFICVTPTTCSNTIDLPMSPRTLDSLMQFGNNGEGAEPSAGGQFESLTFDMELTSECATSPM
# Method in brief: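 Fluorescence intensity of 6-FAM-labelled reporter fragments, separated by capillary electrophoresis after RT-PCR, gave the signal. Cells were HepG2 transfected with cis-element reporter units and treated 24 h; fitting was bidirectional relative to DMSO.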
# [17] = ATG_TA_CIS: Attagene CIS-FACTORIAL HepG2 Assay for human TA Basal Promoter (AID 2282964); settings: HepG2 Attagene CIS-factorial TA basal promoter reporter; actives raise or lower the signal
# Method in brief: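 HepG2 cells transiently transfected with multiple reporter units under cis promoter elements, reporting endogenous transcription factor activity; this endpoint tracks the TA basal promoter as background control. Reporter mRNA after 24 h dosing measured by RT-PCR/capillary electrophoresis; bidirectional fits versus DMSO.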
# [18] = ATG_GRE_CIS: Attagene CIS-FACTORIAL HepG2 Assay for human Glucocorticoid Response Elements (GRE) (AID 2282947); settings: HepG2 GRE cis-reporter, Attagene multiplex mRNA; actives raise or lower the signal
# Method in brief: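 Fluorescence intensity of reporter-specific cDNA fragments, separated by capillary electrophoresis, provides the signal. Constructs carry cis-regulating promoters in transiently transfected HepG2 liver cells; 24 h incubation; fitting is bidirectional against DMSO.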
# [19] = ATG_SREBP_CIS: Attagene CIS-FACTORIAL HepG2 Assay for human Sterol Regulatory Element Binding (SREBP) (AID 2282962); settings: HepG2 Attagene cis-factorial SREBP reporter, mRNA; actives raise or lower the signal
# Method in brief: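 In this cis-format assay, HepG2 liver cells express reporters controlled by promoter elements responsive to native transcription factors. Exposure lasts 24 h; reporter mRNA fluorescence from capillary electrophoresis gives the signal, fitted bidirectionally against DMSO.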
smiles,measurement,setting,value
CC(=O)OCC=C(C)CCC=C(C)CCC=C(C)C,AC50,[1],164 µM (active)
same,AC50,[2],147 µM (active)
same,outcome,[3],inactive
same,outcome,[4],inactive
same,outcome,[5],inactive
same,outcome,[6],inactive
same,AC50,[7],72.3 µM (active)
same,AC50,[8],100 µM (active)
same,AC50,[9],175 µM (active)
same,AC50,[10],63.8 µM (active)
same,AC50,[11],9.61 µM (active)
same,outcome,[12],inactive
same,AC50,[13],164 µM (active)
same,AC50,[14],162 µM (active)
same,outcome,[15],inactive
same,outcome,[16],inactive
same,AC50,[17],100 µM (active)
O=C1CCCCCCCCCCCC(=O)OCCO1,outcome,[1],inactive
same,outcome,[18],inactive
same,outcome,[3],inactive
same,outcome,[4],inactive
same,outcome,[5],inactive
same,outcome,[6],inactive
same,outcome,[7],inactive
same,outcome,[9],inactive
same,outcome,[10],inactive
same,outcome,[12],inactive
same,outcome,[13],inactive
same,outcome,[14],inactive
same,outcome,[15],inactive
same,outcome,[19],inactive
same,outcome,[16],inactive
same,outcome,[17],inactive
CCCCCCCCCC(=O)OCC,outcome,[1],inactive
same,outcome,[2],inactive
same,outcome,[3],inactive
same,outcome,[4],inactive
same,outcome,[5],inactive
same,outcome,[6],inactive
same,outcome,[7],inactive
same,outcome,[8],inactive
same,outcome,[9],inactive
same,outcome,[10],inactive
same,outcome,[11],inactive
same,outcome,[12],inactive
same,outcome,[13],inactive
same,outcome,[14],inactive
same,outcome,[15],inactive
same,outcome,[19],inactive
same,outcome,[16],inactive
same,outcome,[17],inactive
c1ccc2scnc2c1,outcome,[1],inactive
same,outcome,[18],inactive
same,outcome,[3],inactive
same,outcome,[4],inactive
same,outcome,[5],inactive
same,outcome,[6],inactive
same,outcome,[7],inactive
same,AC50,[11],55.6 µM (active)
same,outcome,[12],inactive
same,outcome,[13],inactive
same,outcome,[14],inactive
same,outcome,[15],inactive
same,outcome,[19],inactive
same,outcome,[16],inactive
same,outcome,[17],inactive
CC(=O)N(C)C,outcome,[1],inactive
same,outcome,[18],inactive
same,outcome,[2],inactive
same,outcome,[4],inactive
same,outcome,[5],inactive
same,outcome,[7],inactive
same,outcome,[8],inactive
same,outcome,[9],inactive
same,outcome,[10],inactive
same,outcome,[11],inactive
same,outcome,[12],inactive
same,outcome,[13],inactive
same,outcome,[14],inactive
same,outcome,[15],inactive
same,outcome,[19],inactive
same,outcome,[16],inactive
same,outcome,[17],inactive
CC(O)CNCC(C)O (stereo not given),outcome,[1],inactive
same,outcome,[2],inactive
same,outcome,[3],inactive
same,outcome,[4],inactive
same,outcome,[5],inactive
same,outcome,[6],inactive
same,outcome,[7],inactive
same,outcome,[8],inactive
same,outcome,[9],inactive
same,outcome,[10],inactive
same,outcome,[11],inactive
same,outcome,[12],inactive
same,outcome,[13],inactive
same,outcome,[14],inactive
same,outcome,[15],inactive
same,outcome,[19],inactive
same,outcome,[16],inactive
same,outcome,[17],inactive
C=C(C)C(N)=O,outcome,[1],inactive
same,outcome,[2],inactive
same,outcome,[3],inactive
same,outcome,[4],inactive
same,outcome,[5],inactive
same,outcome,[6],inactive
same,outcome,[7],inactive
same,outcome,[8],inactive
same,outcome,[9],inactive
same,outcome,[10],inactive
same,outcome,[11],inactive
same,outcome,[13],inactive
same,outcome,[14],inactive
same,outcome,[15],inactive
same,outcome,[19],inactive
same,outcome,[16],inactive
same,outcome,[17],inactive
CC1(C)CC(=O)CC(C)(C)N1,outcome,[1],inactive
same,outcome,[18],inactive
same,outcome,[3],inactive
same,outcome,[4],inactive
same,outcome,[5],inactive
same,outcome,[6],inactive
same,outcome,[7],inactive
same,outcome,[8],inactive
same,outcome,[10],inactive
same,AC50,[11],36.2 µM (active)
same,outcome,[12],inactive
same,outcome,[13],inactive
same,outcome,[14],inactive
same,outcome,[15],inactive
same,outcome,[19],inactive
same,outcome,[16],inactive
same,outcome,[17],inactive
CCCC1CCC(=O)CC1,outcome,[1],inactive
same,outcome,[18],inactive
same,outcome,[3],inactive
same,outcome,[4],inactive
same,outcome,[5],inactive
same,outcome,[6],inactive
same,outcome,[8],inactive
same,outcome,[9],inactive
same,outcome,[10],inactive
same,outcome,[13],inactive
same,outcome,[14],inactive
same,outcome,[15],inactive
same,outcome,[19],inactive
same,outcome,[16],inactive
same,outcome,[17],inactive
